Reference: PubChem BioAssay
Active and inactive are the calls of the source.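 How the source made its calls, unless noted: active means compounds whose cell count with miR-34 switched on is under 0.7 times the count with it off; inactive means the rest.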

Legend:
[1] = viability loss with induced miR-34 in A549 – imaging, A549 dox-inducible miR-34, nuclei and caspase counts, primary screen (AID 1347080); conditions: A549 miR-34 inducible, Hoechst nuclei count, 48 h
[2] = MELAS cybrid and Rieske KO viability enhancers – cell-based, MELAS cybrids, Rieske KO mouse fibroblasts, CellTiter-Glo, primary screen (AID 1508586;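 active means mean z-score across replicates of 1.96 or higher in either the MELAS or the Rieske mutant cell line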;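 further: z relative to plate mean and SD of compound and empty wells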); conditions: low glucose
[3] = stronger effect = lower value, cell number ratio, induced over uninduced
[4] = measured here: relative caspase fold change +Dox/-Dox
[5] = measured here: total cells with miR-34 induction, stronger effect = lower value
[6] = measured here: total cells without miR-34 induction
[7] = MELAS cybrid survival, CellTiter-Glo 48 h, stronger effect = higher value
[8] = Rieske KO mouse fibroblast survival, CellTiter-Glo 72 h
Further: test concentration not given here.

SMILES	fold change [1, 3]	fold change [1, 4]	cell count [1, 5]	cell count [1, 6]	z-score [2, 7]	z-score [2, 8]
C[C@]12CCC(=O)C=C1[C@@H]1C[C@@H]1[C@H]1[C@@H]3[C@@H]4C[C@@H]4[C@]4(CCC(=O)O4)[C@@]3(C)CC[C@H]12	0.956 (inactive)	0.848	6880	7200	-0.459 (inactive)	0.378
CCC(=O)O[C@@]1(C(=O)SCF)C(C)C[C@H]2[C@@H]3CC(F)C4=CC(=O)C=C[C@]4(C)[C@]3(F)C(O)C[C@@]21C (stereo not given in full)	0.849 (inactive)	1.14	4990	5880	-0.525 (inactive)	-0.481
O=C(C=Cc1ccccc1)NC(NC(=S)Nc1cccc2cccnc12)C(Cl)(Cl)Cl (stereo not given)	0.979 (inactive)	0.343	6780	6920	-0.276 (inactive)	0.21
OC1CO[C@H]2C(O)CO[C@H]12 (stereo not given in full)	0.905 (inactive)	0.942	8830	9750	-0.254 (inactive)	-0.154
Cc1c(O)cccc1C(=O)NC(CSc1ccccc1)C(O)CN1C[C@H]2CCCC[C@H]2CC1C(=O)NC(C)(C)C (stereo not given in full)	0.999 (inactive)	0.485	7710	7710	-0.177 (inactive)	-0.0438
CN(C)C(=O)c1ccc(S(=O)(=O)c2ccc(NC(=O)C(C)(O)C(F)(F)F)c(Cl)c2)cc1 (stereo not given)	0.887 (inactive)	0.601	6480	7310	-0.391 (inactive)	-0.0234
CNCc1cc(-c2ccccc2F)n(S(=O)(=O)c2cccnc2)c1	0.924 (inactive)	0.437	8460	9150	-0.328 (inactive)	0.241
CC(C)N(CCCNC(=O)Nc1ccc(C(C)(C)C)cc1)CC1OC(n2cc(Br)c3c(N)ncnc32)C(O)C1O (stereo not given)	0.844 (inactive)	1.16	7150	8480	-0.128 (inactive)	-0.178
O=C(O)c1ccc(C=C2SC(=S)N(c3cccc(C(F)(F)F)c3)C2=O)cc1	0.824 (inactive)	0.518	6780	8220	-0.207 (inactive)	-3.49
CC1(C)OC2C[C@H]3[C@@H]4CCC5=CC(=O)C=C[C@]5(C)[C@]4(F)C(O)C[C@]3(C)[C@@]2(C(=O)CO)O1 (stereo not given in full)	0.812 (inactive)	1.01	5100	6270	-0.349 (inactive)	-0.501
CCCCCOC(=O)Nc1nc(=O)n(C2OC(C)C(O)C2O)cc1F (stereo not given)	0.881 (inactive)	1.03	6790	7710	-0.294 (inactive)	0.792
CC1CCO[C@H]2Cn3cc(C(=O)NCc4ccc(F)cc4F)c(=O)c(O)c3C(=O)N12 (stereo not given in full)	1 (inactive)	0.731	8400	8370	-0.34 (inactive)	0.66
CNC(C)C(=O)NC(C(=O)N1CCCC1C(=O)Nc1snnc1-c1ccccc1)C1CCCCC1 (stereo not given)	0.982 (inactive)	0.55	8360	8510	-0.276 (inactive)	-0.145
COc1cc(OC)c(C=CS(=O)(=O)Cc2ccc(OC)c(NCC(=O)O)c2)c(OC)c1	1.02 (inactive)	0.641	1610	1580	0.468 (inactive)	-0.375
CN1CCN(S(=O)(=O)c2ccc(-c3cnc(N)c(C(=O)Nc4cccnc4)n3)cc2)CC1	0.893 (inactive)	0.445	2390	2680	0.891 (inactive)	-1.29
Brc1ccc(C2CN3CCSC3=N2)cc1 (stereo not given)	0.957 (inactive)	0.301	9050	9460	-0.426 (inactive)	-0.0963
CCC(C)CC(C)CCCCCCCCC(=O)NC1CC(O)C(NCCN)NC(=O)[C@@H]2C(O)CCN2C(=O)[C@@H](C(O)CCN)NC(=O)[C@H](C(O)C(O)c2ccc(O)cc2)NC(=O)[C@@H]2CC(O)CN2C(=O)[C@H](C(C)O)NC1=O (stereo not given in full)	0.95 (inactive)	0.316	7980	8400	-0.141 (inactive)	0.0344
CCCC(NC(=O)C1[C@H]2CCC[C@H]2CN1C(=O)C(NC(=O)C(NC(=O)c1cnccn1)C1CCCCC1)C(C)(C)C)C(=O)C(=O)NC1CC1 (stereo not given in full)	0.872 (inactive)	1.37	5460	6260	-0.469 (inactive)	0.214
NC(N)=NN=Cc1c(Cl)cccc1Cl	0.921 (inactive)	0.613	8130	8830	-0.139 (inactive)	-0.245
CC(C)CC(NC(=O)CNC(=O)c1cc(Cl)ccc1Cl)B(O)O (stereo not given)	0.948 (inactive)	1.44	1800	1900	-0.0464 (inactive)	-3.37
COC(=O)C1=COC(OC2OC(CO)C(O)C(O)C2O)[C@H]2C(CO)=CC[C@H]12 (stereo not given in full)	0.942 (inactive)	0.842	7570	8040	-0.247 (inactive)	-0.0973
CC(CS)C(=O)N1CCCC1C(=O)O (stereo not given)	1.01 (inactive)	0.525	8320	8250	-0.2 (inactive)	-0.263
CNC(=O)c1cccc(-c2ccc3c(N4CCOCC4C)nc(N4CCOCC4C)nc3n2)c1 (stereo not given)	1 (inactive)	0.416	3420	3410	3.83 (active)	-2.15

SMILES	fold change [1, 3]	fold change [1, 4]	cell count [1, 5]	cell count [1, 6]	z-score [2, 7]	z-score [2, 8]
CC1OC(OC2C(Oc3cc(O)c4c(c3)OC(c3ccc(O)cc3)CC4=O)OC(CO)C(O)C2O)C(O)C(O)C1O (stereo not given)	1 (inactive)	0.741	8310	8300	-0.421 (inactive)	-0.0851
C=CC1=C(C(=O)O)N2C(=O)[C@H](NC(=O)C(=NO)c3csc(N)n3)[C@H]2SC1	0.881 (inactive)	1.23	7750	8790	-0.382 (inactive)	0.812
COC1C=CO[C@]2(C)Oc3c(C)c(O)c4c(O)c(c5c(nc6cc(C)ccn65)c4c3C2=O)NC(=O)C(C)=CC=CC(C)C(O)C(C)C(O)C(C)C(OC(C)=O)C1C (stereo not given in full)	0.885 (inactive)	1.2	7180	8110	-0.112 (inactive)	0.022
O=C(c1ccc(C=Cc2n[nH]c3ccccc23)cc1)N1CCNCC1	0.879 (inactive)	0.981	2420	2750	0.658 (inactive)	-1.76
O=C(O)C1=CC(O)C(O)C(O)C1 (stereo not given)	0.975 (inactive)	0.723	9710	9960	-0.355 (inactive)	0.667
Nc1nc(N)c2nc(-c3cccc(O)c3)cnc2n1	0.989 (inactive)	0.893	6340	6410	1.29 (inactive)	-0.0279
O=C(NN=Cc1ccc([N+](=O)[O-])o1)c1ccc(O)cc1	1.02 (inactive)	0.454	8470	8320	-0.586 (inactive)	-0.436
CC1(C)C=C(CN2CC(=Cc3ccc(F)cc3)C(=O)C(=Cc3ccc(F)cc3)C2)C(C)(C)N1O	0.876 (inactive)	0.446	6830	7800	-0.493 (inactive)	-2.15
OC(COc1cccc2ncccc12)CN1CCN(C2c3ccccc3C3C(c4ccccc42)C3(F)F)CC1 (stereo not given)	1.04 (inactive)	0.683	5300	5090	-0.428 (inactive)	0.74
CC#CCn1c(N2CCCC(N)C2)nc2c1c(=O)n(Cc1nc(C)c3ccccc3n1)c(=O)n2C (stereo not given)	0.91 (inactive)	0.676	9950	10900	-0.379 (inactive)	0.539
COC(=O)C=CC(=O)OC	0.917 (inactive)	0.928	10100	11000	-0.336 (inactive)	0.844
CCCN1CC(CSC)C[C@@H]2c3cccc4[nH]cc(c34)C[C@H]21 (stereo not given in full)	0.938 (inactive)	0.485	7000	7460	-0.0829 (inactive)	-0.225
O=CC(O)C(O)C(O)C(O)CO (stereo not given)	0.892 (inactive)	0.805	8030	9000	-0.158 (inactive)	-0.000567
O=c1ncccn1C1OC(CO)C(O)C1O (stereo not given)	0.912 (inactive)	0.461	8580	9410	-0.447 (inactive)	-1.06
C[C@]12CC[C@H]3c4ccc(O)cc4CC[C@H]3[C@@H]1CCC2OC(=O)CCC1CCCC1 (stereo not given in full)	0.984 (inactive)	0.876	8050	8180	-0.17 (inactive)	-0.155
CN1[C@@H]2CC[C@@H]1CC(OC(=O)C(O)c1ccccc1)C2 (stereo not given in full)	0.924 (inactive)	0.78	8330	9020	-0.279 (inactive)	-0.173
NC1=N[C@@]2(c3cc(NC(=O)c4ccc(F)cn4)ccc3F)COC[C@@H]2CS1	0.902 (inactive)	1.51	8500	9420	-0.211 (inactive)	0.113
CC(CN1CC(=O)NC(=O)C1)N1CC(=O)NC(=O)C1 (stereo not given)	0.969 (inactive)	1.09	5760	5950	-0.442 (inactive)	0.325
O=C(NCc1cccc(O)c1)Nc1nc(-c2ccncc2)cs1	0.899 (inactive)	0.419	2990	3330	0.152 (inactive)	-1.61
COc1cc2c(cc1OC)CC(=O)N(CCCN(C)CC1Cc3cc(OC)c(OC)cc31)CC2 (stereo not given)	0.865 (inactive)	1.23	8090	9350	-0.285 (inactive)	0.346
CCC(C)C(=O)OC1CC(C)C=C2C=CC(C)C(CCC3CC(O)CC(=O)O3)[C@H]21 (stereo not given in full)	1.2 (inactive)	0.613	3590	2990	-0.367 (inactive)	-1.71
CC(NC(=O)C(Cc1ccccc1)NC(=O)OCc1ccccc1)C(=O)CF (stereo not given)	0.911 (inactive)	0.415	8780	9640	-0.389 (inactive)	-0.551
